# Measurements taken from the supplement of paper PMC10681739.
# Tests used:
# ETS1 [1] = biological target: T1, ETS1 (UniProt P14921); test: ETS1 binding intensity (PBM fluorescence), ETS1 alone (arbitrary fluorescence units); higher = stronger binding; conditions: ETS1 concentration 1 nM; RUNX1 concentration 0 nM
# T1 sequence: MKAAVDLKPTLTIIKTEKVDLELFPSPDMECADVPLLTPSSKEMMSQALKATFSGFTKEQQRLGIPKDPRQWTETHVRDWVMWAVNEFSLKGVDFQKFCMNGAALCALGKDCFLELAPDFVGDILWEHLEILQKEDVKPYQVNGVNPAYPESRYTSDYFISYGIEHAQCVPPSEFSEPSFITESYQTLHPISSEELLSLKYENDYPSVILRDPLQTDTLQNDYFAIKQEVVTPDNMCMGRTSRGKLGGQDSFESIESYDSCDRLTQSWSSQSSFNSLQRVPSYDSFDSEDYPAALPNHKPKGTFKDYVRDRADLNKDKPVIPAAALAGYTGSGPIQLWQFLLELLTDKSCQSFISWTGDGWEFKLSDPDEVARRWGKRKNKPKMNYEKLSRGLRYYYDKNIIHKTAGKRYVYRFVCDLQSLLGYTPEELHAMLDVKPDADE
# ETS1 [2] = biological target: T1, ETS1; test: ETS1 binding intensity (PBM fluorescence) in presence of RUNX1, normalised to ETS1-only experiment (arbitrary fluorescence units); higher = stronger binding; conditions: ETS1 concentration 1 nM; RUNX1 concentration 25 nM
# RUNX1 [3] = biological target: RUNX1 (UniProt Q01196); test: RUNX1 binding intensity (PBM fluorescence) in presence of ETS1, normalised to RUNX1-only experiment (arbitrary fluorescence units); higher = stronger binding; conditions: RUNX1 concentration 2 nM; ETS1 concentration 25 nM
# Chain of RUNX1 (Q01196 whole entry): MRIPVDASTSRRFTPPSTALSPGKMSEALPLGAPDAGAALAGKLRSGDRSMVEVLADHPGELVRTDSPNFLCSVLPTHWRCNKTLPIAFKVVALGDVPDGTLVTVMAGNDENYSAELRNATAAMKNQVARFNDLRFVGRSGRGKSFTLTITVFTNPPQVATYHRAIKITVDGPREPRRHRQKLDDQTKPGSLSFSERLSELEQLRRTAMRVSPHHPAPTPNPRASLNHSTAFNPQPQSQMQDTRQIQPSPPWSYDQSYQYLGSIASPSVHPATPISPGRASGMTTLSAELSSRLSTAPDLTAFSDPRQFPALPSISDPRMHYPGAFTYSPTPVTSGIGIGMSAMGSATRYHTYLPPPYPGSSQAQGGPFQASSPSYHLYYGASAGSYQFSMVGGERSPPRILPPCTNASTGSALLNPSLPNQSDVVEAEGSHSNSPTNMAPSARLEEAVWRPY
# Experimental: (§1)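 Cooperative gcPBM on 36-bp genomic probes with neighbouring ETS1 and RUNX1 sites. Recombinant human RUNX1 (2 nM) was incubated alone or with ETS1 (25 nM) and detected with anti-RUNX1 antibody plus Alexa488 secondary. Values are medians over 4 replicate spots; the RUNX1+ETS1 data were normalised to the RUNX1-only data. The probes sit in constant array flanks that are not printed.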
# RUNX1 [4] = biological target: RUNX1 (UniProt Q01196); test: RUNX1 binding intensity (PBM fluorescence), RUNX1 alone (arbitrary fluorescence units); higher = stronger binding; conditions: RUNX1 concentration 2 nM; ETS1 concentration 0 nM
# Experimental: as §1
# 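For RUNX1 binding intensity (PBM fluorescence) in presence of ETS1, normalised to RUNX1-only experiment in this document: Full-length recombinant human ETS1 or RUNX1 bound to double-stranded 36-bp genomic probes on microarrays, detected by protein-specific primary antibody and Alexa488 secondary, spot fluorescence as median of four replicate spots.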
# 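For RUNX1 binding intensity (PBM fluorescence), RUNX1 alone in this document: Full-length recombinant human RUNX1 bound to double-stranded 36-bp genomic probes on a high-density microarray, scored as Alexa488 fluorescence per spot via anti-RUNX1 antibody, median of four replicate spots.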
Sequence,ETS1 binding intensity (ETS1 [1]),ETS1 binding intensity (ETS1 [2]),RUNX1 binding intensity (RUNX1 [3]),RUNX1 binding intensity (RUNX1 [4])
TGGACGTAACACTCAGGAAGTGGTCAACCTTGCTGC,2630,5810,1340,
CCCACCCGGAAATGAGCCAACAGTGGTTTCGCCCCG,1590,2010,1380,
GTCTTTCACTCCACTTCCGCCCCCACAAAACATACA,2850,3620,6600,
CTTCTACTTCCTGCCCCGCCCCCAGCTGTGGTCACA,1420,3150,3430,
CTTCTGAGAGGAGGATGTGGTCAGATACCTACAAAT,1030,7800,1650,
TCCCCACACTTCCGGCCCCGCCCGCACAGCCGCACC,3270,4360,5780,1130
TATGTCTGACTTCCGCTCGTGGTTTCCATCTTAGCC,2870,5230,2850,895
AATCCCGGAAACGCGGATTCAGCGGAGCGCGGTGAC,1280,1500,1260,
CAGTTTGCCCCGGATGTTGACCGCCTTGAAGTCGTA,4170,4900,1380,910
ACTTTAATAGAGTCCGGATGCGGTTAGGCTGACAGA,2670,30400,7430,2000
TGGGGCCCGGAAGCGCTGGCGCCTTGCGGCCAGAAG,1500,3180,952,
AGCTCCCCTCCCCGGAAACTTGACCACCTAGCCCAG,1510,1660,813,
TGGGCAAGATATCCTGGAAGTGGTTAAAAAAAATTA,687,1050,1060,739
GCCCCAGCCCCCGGATGTGGTGACAGAATCGATACT,3220,6050,4060,
GCGCACTTCCGGGCTGGTGAACGCGGTGACGTCACC,1250,1210,1720,
AACAGTACTTCCGGGGCAAGTGAGCGCCCACAAGGC,934,1300,1970,806
GCTGCCACTTCCCTTGCTTATTTCATGTGGTTTGGA,552,794,1980,1230
ATGCTAGAAAGCAGGAAGCCACAGACACGCCCCAAC,1180,1120,875,857
GCAGAGAGGAAGTGTGGGGGTGGAGGAGGCCGCAGA,681,973,1000,828
GTTTCATGTTAAGTAGGATGTGGTCAGTTAGCTTCG,851,5410,1290,
CGGAGGCGGCCGGAAGTAGCGCTGCGGTTGGCAGCT,16800,64100,6060,937
CTACTTTCCGGTCAACGCGGCCTGCGGTACCACCTC,438,720,2720,1160
CTGTCCGCGACATCCGGGACCTGCGGGACCGCCGAT,1250,1470,1760,765

Sequence,ETS1 binding intensity (ETS1 [1]),ETS1 binding intensity (ETS1 [2]),RUNX1 binding intensity (RUNX1 [3]),RUNX1 binding intensity (RUNX1 [4])
GCGAAAGGAACTTCCTTTGCATGCGGTCAGAGTGCT,477,2280,2490,892
TGGCATTCTCCTTCCTGTCTCCTAACCACAGCCCAC,741,2050,4690,
GCTCCTCCCGGATATAAAGCCCCAAACCACGCCACT,724,1610,1410,
CCAACTTTTGAGGGATGTGGTTACGTTTTCTAGATC,366,1440,1620,
GGCTGGGGCGGTATCCTGTGGTCTTACTCTGGTGAC,445,437,2620,1520
GAAATGAGAGAACGGAAACCACAAGTCAAGGGGCTT,1460,2790,4480,3620
GACAGGAAGTGACCTCAATTTCCCCGGCCACAGAAA,2650,4280,1770,
AGCTCAATTTCCTGGCGTGTAACATGGCCACAAGGG,827,595,1390,
GAGCCACCGGAAACGGAGCTGCGGCCGCGCCCCGCC,5340,7820,1650,747
CATTTACAGAAAAGGAAACCGCAAGTTTGAGCAAGT,976,2150,30700,25200
ATAAACAGGAAGCTGAGTATGTGACCACAGACATTC,1670,5200,1630,840
CCCGGAGGACGTCCGGCCTCTGTGAGCCGCAACCTT,440,561,1370,
AGGTTAATACCCGGAACTACCACAACCGTCTTCCCT,772,862,985,
GAGGGCCTGGGAGGAAGTGGGTTTTGCATACAGTCC,1870,2510,1330,
GACCAATGTAAACAAGGATGTGGGTTCTCCGGCCAC,784,3290,1190,
CATTGATCAAAGACAGGATGTGGTAACAGGCAGTTA,8340,39500,3100,
TACCCCGCCGGAAGCCCCCTGCTCTGTGGGAACCGG,2480,3660,1270,
AAAATTAAAGCAGGAAGTAATCAACCACATCAAATG,3130,9610,1610,
CCCACTTCCTGTCTGCTTCCCTCCACCGCTCAGACC,2890,2650,4290,
GCAGAAACAGGAAGAGACAGGGCTGACCGCAGCAGG,1290,6300,2340,
GACCAGGCGAGAGGATGTGGGTATGAGGGAGGAGCT,819,1640,1090,
CTAACCCTTCTCTTCCTGCAAAAACCACAACAAAGG,640,1720,3580,
CTTGCCACACTTCCTCTTGTTTTGAACCACTATATT,724,641,4740,

Sequence,ETS1 binding intensity (ETS1 [1]),ETS1 binding intensity (ETS1 [2]),RUNX1 binding intensity (RUNX1 [3]),RUNX1 binding intensity (RUNX1 [4])
CCTGGGGGGCCGGAAGCCCCGCTGCGGCCCCAGCCC,3060,2480,1130,
AAAGTTGTATAGTGAGGATGTGGTCAAGAACTCACC,577,4380,1180,
GGACTGCGTTTCCGGACACTGCGGGTGCCGGTAGCC,1290,1680,1450,
TAGCCGTACGGAAATGTTTGTGGTTCTCTGCATCTA,647,1010,1230,
AATGGGCTTGGTTTCCTGTGGGTTTGTAGCTTTGTA,519,685,2120,
CTGCCCAGCCACTTCCTGCCCAACCACAGACTGACA,2210,4910,6000,
TGCGCGCCGGCTTCCGCTGCGGCCAGTCGGGCGGCG,668,635,1240,
GCAGAGAGATTGGCCGGATGCGGTGGCTCACGCCTT,4850,8930,1140,
TCTGCCGCCAGCCCATCCGCGACCGCATCCAGATCT,346,653,1210,
GAGAGAGGCAGGAAGTGTTGTGGTTATTGTTTGAGC,4710,24200,2210,
CCTTCCTTCCGGGGTCGGCCCCGCCCGCAAGCGCCG,441,467,3960,
TTCTTCCCCCTTCCGGTCGCTGAGTGGTTGAGGCCG,4140,3610,2500,
ACAACTTCCTGTGGGATTTTTGGTGTCTGCGGCTCA,818,858,2810,
CTGTCATCTTCCTGACAGCACGCCCACAAAGGACCA,482,377,916,
GATGCTTGTTCAGGATGCGGTTTCTTGCAGCAAGTT,674,2380,5090,
CTGCAGATGCATTTCCTTTTTGTGGTAGCAAGCGTG,570,932,1470,
AACCTAGAAAAGGAAGCTGCGGTTTTTCAGGGTATG,697,6430,12300,
GAGCGCAGGACGGAAGCTCGGTGCGGGTGCGGCCTC,964,938,917,
GGCTTTCCGTTCAAGGATCTTTTTGCGGTCTTTGTC,445,777,3270,
AGGGAAGCAGGAAGTGACTGCGGGAGTGGAGCCGGC,3920,3540,1080,
ACAGTCGCACCGGAAGCTGCCCGCGGTGTTGACACA,8580,11300,1360,
AGAAACATCCTGCCCAGCCACCTGACCACAAGGCAC,377,1070,3130,
GAGGCCCAGGATGTGGCTGGAGGCCTGTGGTGGGAC,630,1130,864,

Sequence,ETS1 binding intensity (ETS1 [1]),ETS1 binding intensity (ETS1 [2]),RUNX1 binding intensity (RUNX1 [3]),RUNX1 binding intensity (RUNX1 [4])
GCAGCTGCAAACAGGAAACCACAGCAGCGTAGCGGA,2910,8470,1710,
CCTTTACGTTTTCCTGTTGCGGGTTCTATCGCTCTG,506,592,3260,
GCGGGCGGAAGTGCCGAGGTTGTACCGCGGCGCTGG,2020,2260,1200,
GGGGACCGGAAAGGGAGGGGTGGGCCGCAGGCGCCG,786,680,1150,
GGGGCTCCGCAGGAAGTAGGGCTCCCACAACTTTGC,2970,2310,1040,
GGTCCCCCCGGTTCCGGCGCGGTTGAGGCCTTCGGT,683,676,1170,
CGCCTGCCCCACTTCCGCCCGGACCCGCAGCCCCTA,2450,3210,3610,
AGCGGCTGCACAGGAAGTTGGTTTTCACAAAGGCAA,5520,6650,1190,
GAGTTCTAGACTACAGGATGTGGTTAGAAGAAAAGA,4670,56900,4800,
AGCGCCCCATCCCGCGGATGTGGTAAAGCTTCGCGC,658,4400,1570,
GGCAGCCGGCTTCCGGCTGTGGGTGGTGCGGGGGAC,1370,1820,1540,
TTACAGGGGCCGGAAGTGGCCTGCGGGCGGAGAAGT,21200,30900,2020,
GCCTGTGGAGTTGCAGGATGTGGTTGGCGAAAAGAA,2130,7880,1360,
TGAGAAAGCTATTTCCGCCCACAAAGAGGCAAGTCT,1420,1370,1570,
CTTGTGAAATGTATCCTGTGGTTGCCGGCTGAAGTG,499,419,1380,
GCCTCCTCAGGAAATTGCCCAAAATAGCCACATGTC,735,667,1240,
CTGGTAGAAAAGGAAGCAGGTTGTGGTGAGCATTTA,837,1720,932,
GTCCCCGACTTCCGCTCTCGGTTGGTGGTTGGCTTT,2370,3430,2590,
CAGTGGCTAAGGATCCGGTGTTGCGGTGATACATGA,430,643,1280,
GTCGGAAGTGGCCGTGAGCCCAAGCCGCGGTCCCGG,480,486,951,
CTTATCTTCTTCCTGTGAGCTGTGTGTGGGTGGCTC,489,397,1580,
